Measured values published in the supplement of paper PMC10849652.
Targets with a hit are over-represented here; the source holds about 8,800 in all. About 0.5% of all pairs of compound and target were hits.

Compound: NC(=O)Nc1cc(-c2cccc(F)c2)sc1C(=O)N[C@H]1CCCNC1
Test: log2 fold change, soluble protein after heating vs DMSO (PISA); higher = thermal stabilisation; K562 lysate, 10 uM; active = over 0.2 and 3.5 SD of the protein, either way, in both replicates (recomputed)
How it was run: (§1)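 Dounce homogenisation of K562 pellets in PBS pH 7.4 with 1 mM MgCl2 produced a crude extract, used at 1 mg/mL protein. Exposure to 10 μM compound lasted 30 min, and aliquots were then heated for 3 min across 48°C-58°C, pooled and brought to 0.5% NP-40 at 4°C. The supernatant after 21,000xg for 90 min was quantified by TMTpro 16plex LC-MS/MS with channel sums equalised. Duplicate values are given as log-two fold change in thermal stability relative to solvent controls.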

Chain of UniProt P35250 (P35250 whole entry, looked up): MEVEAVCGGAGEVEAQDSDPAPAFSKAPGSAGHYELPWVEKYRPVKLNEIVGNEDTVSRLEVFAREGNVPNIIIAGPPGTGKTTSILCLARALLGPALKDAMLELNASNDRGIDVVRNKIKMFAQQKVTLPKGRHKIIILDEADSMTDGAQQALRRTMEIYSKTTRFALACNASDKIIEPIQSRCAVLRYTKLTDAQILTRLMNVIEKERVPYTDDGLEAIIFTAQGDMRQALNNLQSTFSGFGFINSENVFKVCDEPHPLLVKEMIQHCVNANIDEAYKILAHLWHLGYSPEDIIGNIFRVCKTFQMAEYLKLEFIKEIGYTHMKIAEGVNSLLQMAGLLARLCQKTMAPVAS
Chain of UniProt O15027 (O15027 whole entry, looked up): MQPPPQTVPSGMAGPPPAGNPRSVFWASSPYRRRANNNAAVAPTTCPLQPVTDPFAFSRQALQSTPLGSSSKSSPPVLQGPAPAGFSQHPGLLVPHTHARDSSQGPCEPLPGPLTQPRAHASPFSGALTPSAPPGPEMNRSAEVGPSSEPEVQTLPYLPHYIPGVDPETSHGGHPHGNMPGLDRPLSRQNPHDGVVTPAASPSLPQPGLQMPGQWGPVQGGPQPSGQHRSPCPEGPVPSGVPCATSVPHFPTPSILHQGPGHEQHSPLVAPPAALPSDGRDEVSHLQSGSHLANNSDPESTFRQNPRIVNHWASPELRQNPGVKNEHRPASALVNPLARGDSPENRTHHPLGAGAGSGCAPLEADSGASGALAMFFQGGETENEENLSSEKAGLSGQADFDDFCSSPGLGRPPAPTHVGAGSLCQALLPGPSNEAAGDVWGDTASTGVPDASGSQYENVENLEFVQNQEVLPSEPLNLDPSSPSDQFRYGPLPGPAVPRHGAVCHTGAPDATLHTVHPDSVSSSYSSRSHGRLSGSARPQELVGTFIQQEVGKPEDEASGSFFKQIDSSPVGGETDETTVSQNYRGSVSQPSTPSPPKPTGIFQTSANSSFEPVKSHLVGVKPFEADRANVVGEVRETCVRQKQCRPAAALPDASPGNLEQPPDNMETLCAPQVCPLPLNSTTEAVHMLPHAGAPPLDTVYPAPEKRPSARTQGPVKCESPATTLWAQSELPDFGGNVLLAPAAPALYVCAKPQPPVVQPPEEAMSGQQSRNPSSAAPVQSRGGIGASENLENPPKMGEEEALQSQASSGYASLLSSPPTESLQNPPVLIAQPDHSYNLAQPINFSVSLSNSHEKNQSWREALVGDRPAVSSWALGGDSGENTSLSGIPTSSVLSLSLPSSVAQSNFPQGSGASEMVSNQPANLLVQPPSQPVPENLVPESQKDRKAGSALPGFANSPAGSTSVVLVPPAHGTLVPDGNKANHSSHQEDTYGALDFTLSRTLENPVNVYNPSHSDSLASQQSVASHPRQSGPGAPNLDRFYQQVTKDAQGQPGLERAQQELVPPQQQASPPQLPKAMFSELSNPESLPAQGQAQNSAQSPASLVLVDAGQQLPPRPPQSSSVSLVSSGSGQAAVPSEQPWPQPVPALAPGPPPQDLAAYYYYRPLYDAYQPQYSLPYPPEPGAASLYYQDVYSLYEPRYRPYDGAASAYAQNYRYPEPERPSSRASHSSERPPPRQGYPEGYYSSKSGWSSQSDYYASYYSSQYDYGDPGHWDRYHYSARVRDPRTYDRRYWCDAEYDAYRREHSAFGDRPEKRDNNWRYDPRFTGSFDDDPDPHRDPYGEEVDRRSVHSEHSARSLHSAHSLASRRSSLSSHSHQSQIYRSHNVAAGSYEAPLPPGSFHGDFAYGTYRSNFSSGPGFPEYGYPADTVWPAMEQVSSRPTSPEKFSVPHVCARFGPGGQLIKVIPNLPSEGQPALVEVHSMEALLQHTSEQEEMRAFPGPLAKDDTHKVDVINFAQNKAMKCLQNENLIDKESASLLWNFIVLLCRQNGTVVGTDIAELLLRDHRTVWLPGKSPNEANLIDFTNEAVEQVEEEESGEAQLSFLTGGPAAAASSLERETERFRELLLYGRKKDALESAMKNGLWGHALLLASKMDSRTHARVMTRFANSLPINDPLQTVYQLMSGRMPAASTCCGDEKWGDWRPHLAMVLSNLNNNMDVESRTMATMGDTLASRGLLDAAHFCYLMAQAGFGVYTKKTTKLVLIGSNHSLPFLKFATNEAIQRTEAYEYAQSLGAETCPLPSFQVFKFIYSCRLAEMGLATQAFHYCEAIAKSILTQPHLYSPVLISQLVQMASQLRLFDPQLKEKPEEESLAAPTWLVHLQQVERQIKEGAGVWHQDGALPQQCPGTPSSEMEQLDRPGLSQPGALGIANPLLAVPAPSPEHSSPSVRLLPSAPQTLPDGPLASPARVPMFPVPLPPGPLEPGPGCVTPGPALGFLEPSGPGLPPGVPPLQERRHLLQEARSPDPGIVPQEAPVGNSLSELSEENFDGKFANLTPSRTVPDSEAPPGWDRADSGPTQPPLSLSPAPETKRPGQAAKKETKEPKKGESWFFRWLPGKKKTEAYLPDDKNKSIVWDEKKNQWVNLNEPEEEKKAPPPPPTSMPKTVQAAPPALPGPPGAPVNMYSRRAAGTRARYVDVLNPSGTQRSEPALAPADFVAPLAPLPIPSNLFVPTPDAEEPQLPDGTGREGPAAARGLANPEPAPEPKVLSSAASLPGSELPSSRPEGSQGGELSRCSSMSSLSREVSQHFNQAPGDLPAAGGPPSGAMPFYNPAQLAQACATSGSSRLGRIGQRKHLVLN
Chain of UniProt P11233 (P11233 whole entry, looked up): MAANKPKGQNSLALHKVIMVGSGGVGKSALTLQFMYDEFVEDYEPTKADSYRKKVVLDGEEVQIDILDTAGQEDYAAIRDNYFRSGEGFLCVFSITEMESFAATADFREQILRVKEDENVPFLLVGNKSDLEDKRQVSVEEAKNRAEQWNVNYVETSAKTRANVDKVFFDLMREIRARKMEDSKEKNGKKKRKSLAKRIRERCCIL
Chain of UniProt P38159 (P38159 whole entry, looked up): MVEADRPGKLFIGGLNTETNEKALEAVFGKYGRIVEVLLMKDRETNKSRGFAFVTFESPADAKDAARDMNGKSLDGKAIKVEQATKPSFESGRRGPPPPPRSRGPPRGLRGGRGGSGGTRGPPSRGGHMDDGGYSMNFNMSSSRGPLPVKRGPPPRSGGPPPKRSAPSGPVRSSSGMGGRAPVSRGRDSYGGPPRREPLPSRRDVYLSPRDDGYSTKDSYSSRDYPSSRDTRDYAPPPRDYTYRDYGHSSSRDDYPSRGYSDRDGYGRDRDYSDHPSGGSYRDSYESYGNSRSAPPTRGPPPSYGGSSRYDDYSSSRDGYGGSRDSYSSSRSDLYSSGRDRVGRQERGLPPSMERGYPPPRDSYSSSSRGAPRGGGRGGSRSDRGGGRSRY
Chain of UniProt Q99643 (Q99643 whole entry, looked up): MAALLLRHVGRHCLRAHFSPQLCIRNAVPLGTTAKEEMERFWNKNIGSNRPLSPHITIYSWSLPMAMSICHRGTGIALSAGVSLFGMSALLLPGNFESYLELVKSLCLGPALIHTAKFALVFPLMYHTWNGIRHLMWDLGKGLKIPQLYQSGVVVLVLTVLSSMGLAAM
Chain of UniProt Q13546 (Q13546 whole entry, looked up): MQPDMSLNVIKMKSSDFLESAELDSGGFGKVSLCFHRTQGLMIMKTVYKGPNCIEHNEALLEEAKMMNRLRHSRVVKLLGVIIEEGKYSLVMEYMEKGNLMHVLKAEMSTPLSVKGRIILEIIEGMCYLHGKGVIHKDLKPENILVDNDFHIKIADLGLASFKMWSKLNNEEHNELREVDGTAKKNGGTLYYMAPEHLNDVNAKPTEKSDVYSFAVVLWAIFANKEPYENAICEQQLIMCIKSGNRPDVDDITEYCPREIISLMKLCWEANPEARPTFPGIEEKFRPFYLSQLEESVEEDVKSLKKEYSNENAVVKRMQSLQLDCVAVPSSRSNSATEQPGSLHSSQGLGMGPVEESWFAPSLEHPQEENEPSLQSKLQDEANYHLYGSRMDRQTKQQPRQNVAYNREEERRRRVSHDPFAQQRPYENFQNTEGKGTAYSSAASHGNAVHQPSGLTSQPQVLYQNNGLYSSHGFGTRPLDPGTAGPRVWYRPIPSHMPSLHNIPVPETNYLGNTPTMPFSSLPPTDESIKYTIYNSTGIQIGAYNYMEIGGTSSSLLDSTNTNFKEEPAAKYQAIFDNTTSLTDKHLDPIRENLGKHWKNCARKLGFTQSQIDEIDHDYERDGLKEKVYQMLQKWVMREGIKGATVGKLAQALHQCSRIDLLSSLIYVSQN
Chain of UniProt Q16576 (Q16576 whole entry, looked up): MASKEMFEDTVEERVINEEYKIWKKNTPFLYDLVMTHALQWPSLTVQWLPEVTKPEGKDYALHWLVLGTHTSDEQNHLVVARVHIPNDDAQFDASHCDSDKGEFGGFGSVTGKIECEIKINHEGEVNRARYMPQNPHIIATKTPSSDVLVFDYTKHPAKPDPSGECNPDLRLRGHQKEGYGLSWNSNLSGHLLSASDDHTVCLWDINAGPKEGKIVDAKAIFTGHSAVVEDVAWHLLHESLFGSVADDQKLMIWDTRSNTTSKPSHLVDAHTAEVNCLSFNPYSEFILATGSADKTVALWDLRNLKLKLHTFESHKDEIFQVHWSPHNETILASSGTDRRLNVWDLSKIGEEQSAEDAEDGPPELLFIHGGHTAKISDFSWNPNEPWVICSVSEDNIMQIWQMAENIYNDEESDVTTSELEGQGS
Chain of UniProt P53611 (P53611 whole entry, looked up): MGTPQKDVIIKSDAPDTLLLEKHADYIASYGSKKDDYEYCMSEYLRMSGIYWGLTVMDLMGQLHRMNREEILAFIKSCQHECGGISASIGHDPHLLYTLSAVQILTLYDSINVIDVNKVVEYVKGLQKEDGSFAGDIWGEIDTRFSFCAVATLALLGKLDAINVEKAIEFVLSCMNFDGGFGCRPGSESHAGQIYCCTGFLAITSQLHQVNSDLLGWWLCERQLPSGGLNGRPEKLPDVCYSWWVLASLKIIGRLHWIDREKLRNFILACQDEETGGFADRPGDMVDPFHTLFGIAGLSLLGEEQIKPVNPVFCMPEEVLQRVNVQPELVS

log2 fold change, inactive:
RFC2 (UniProt P35250) 0.036
RBBP7 (UniProt Q16576) 0.04
RIPK1 (UniProt Q13546) 0.015
SDHC (UniProt Q99643) -0.057
RPS6KB1 (UniProt P23443) 0.035
RALA (UniProt P11233) 0.033
RBMX (UniProt P38159) 0.014
SEC16A isoform 5 (UniProt O15027) 0.032
RPS4X (UniProt P62701) -0.001
RPLP0P6 (UniProt Q8NHW5) 0.002

Compound: NC(=O)c1cnc(N[C@@H]2CCCC[C@@H]2N)nc1Nc1cccc(-n2nccn2)c1
Test: as above
How it was run: as §1

log2 fold change, inactive:
RAPGEF2, A0A2R8YGD3 -0.02
RAB27A (UniProt P51159) 0.014
RPL31 (UniProt P62899) -0.018
RBBP7 isoform 2 (UniProt Q16576) -0.025
RAP1GAP isoform 4 (UniProt P47736) -0.021
RBM22 (UniProt Q9NW64) 0.01
RABGGTB (UniProt P53611) -0.016
RNF113A (UniProt O15541) -0.005
RPS6KA3 (UniProt P51812) 0.09
SERINC3 (UniProt Q13530) 0.008
RRM1 (UniProt P23921) -0.002
RDH11 (UniProt Q8TC12) 0.034
RABEPK (UniProt Q7Z6M1) 0.013
RAE1 (UniProt P78406) 0.024
RNPC3 (UniProt Q96LT9) -0.056
SAR1A (UniProt Q9NR31) -0.154
SCML2 (UniProt Q9UQR0) 0.012
RIOK3 (UniProt O14730) 0.009
RBM23 isoform 2 (UniProt Q86U06) -0.056
RAF1 isoform 2 (UniProt P04049) -0.021
RTN4IP1 (UniProt Q8WWV3) -0.012
RAD54L2 (UniProt Q9Y4B4) 0.035
RAP1B (UniProt F5GZG1) -0.019
RFC2 (UniProt P35250) 0.014
RBBP7 (UniProt Q16576) -0.003
RIPK1 (UniProt Q13546) 0.01
SDHC (UniProt Q99643) -0.016
RPS6KB1 (UniProt P23443) -0.014
RALA (UniProt P11233) 0.038
RBMX (UniProt P38159) 0.033
SEC16A isoform 5 (UniProt O15027) 0.004
RPS4X (UniProt P62701) -0.034
RPLP0P6 (UniProt Q8NHW5) 0.005

Compound: NC1(c2ccc(-c3nc4ccn5c(=O)[nH]nc5c4cc3-c3ccccc3)cc2)CCC1
Test: as above
How it was run: as §1

log2 fold change, inactive:
RAPGEF2, A0A2R8YGD3 0.024
RAB27A (UniProt P51159) 0.021
RPL31 (UniProt P62899) 0.005
RBBP7 isoform 2 (UniProt Q16576) 0.035
RAP1GAP isoform 4 (UniProt P47736) -0.034
RBM22 (UniProt Q9NW64) 0.033
RABGGTB (UniProt P53611) 0.031
RNF113A (UniProt O15541) -0.002
RPS6KA3 (UniProt P51812) 0.005
SERINC3 (UniProt Q13530) -0.083
RRM1 (UniProt P23921) -0.038
RDH11 (UniProt Q8TC12) -0.011
RABEPK (UniProt Q7Z6M1) 0.002
RAE1 (UniProt P78406) 0.015
RNPC3 (UniProt Q96LT9) 0.06
SAR1A (UniProt Q9NR31) -0.045
SCML2 (UniProt Q9UQR0) -0.022
RIOK3 (UniProt O14730) 0.014
RBM23 isoform 2 (UniProt Q86U06) 0.021
RAF1 isoform 2 (UniProt P04049) -0.008
RTN4IP1 (UniProt Q8WWV3) 0.148
RAD54L2 (UniProt Q9Y4B4) -0.091
RAP1B (UniProt F5GZG1) -0.029
RFC2 (UniProt P35250) -0.05
RBBP7 (UniProt Q16576) 0.039
RIPK1 (UniProt Q13546) -0.047
SDHC (UniProt Q99643) 0.028
RALA (UniProt P11233) -0.003
RBMX (UniProt P38159) -0.021
SEC16A isoform 5 (UniProt O15027) -0.011
RPS4X (UniProt P62701) 0.008
RPLP0P6 (UniProt Q8NHW5) -0.016

log2 fold change, active:
RPS6KB1 (UniProt P23443) 0.405
